Compound activity: PubChem, National Center for Advancing Translational Sciences (NCATS)
A selection: hits, their analogues and other compounds. The true share with any hit is near 19%.
DT40 TDP1 no CPT = qHTS for Inhibitors of human tyrosyl-DNA phosphodiesterase 1 (TDP1): qHTS in cells in absence of CPT; Potency, µM (top dose mostly 46.2 µM), hits mostly inhibitors; AID 686978, 2013; 420,000 tested, 15% active; DT40 Tdp1-/- hTDP1 cells, no CPT, ATP luminescence, 48 h; also: nearly all actives have a fitted effect of over 55% in size
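DT40 Tdp1-/-;hTDP1 cells, no CPT (DMSO vehicle only), 400 cells/well; compounds pin-transferred; ≥48 hr, 37 °C; CellTiter-Glo 30 min RT dark, luminescence read.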
SW480 rerep = A quantitative high throughput screen for small molecules that induce DNA re-replication in SW480 colon adenocarcinoma cells. Potency, µM (series often up to 46.1 µM), actives largely listed as activators. AID 624297, 2012. SW480 DNA re-replication, Hoechst DNA content imaging, 48 h. 340,000 tested, 1.8% active; also: nearly all actives have a fitted effect of over 55% in size
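Quantitative HTS format with DMSO vehicle controls; 48 hr drug incubation at 37 C, then 40 min Hoechst staining and scanning imager measurement at 405 nm excitation.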
IL1B secr inh = qHTS for Inhibitors of Inflammasome Signaling: IL-1-beta AlphaLISA Primary Screen. AID 743279, 2014. 360,000 tested, 4.7% active. activity change, % at 57.5 µM. THP-1 LPS/ATP IL-1B secretion, AlphaLISA, 16 h; hits give low values; in the data active = activity change below about -50%; inconclusive = mostly about -30% to -49%
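Secreted IL-1B measured by AlphaLISA bead assay after 16 h compound exposure of THP-1 cells; compounds (final up to 57.5 uM) added 1 h before LPS (250 ng/mL) and ATP (1.25 mM) stimulation; lower signal means less secretion.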
MCF10A rerep = A quantitative high throughput screen for small molecules that induce DNA re-replication in MCF 10a normal breast cells. MCF 10A DNA re-replication, Hoechst nuclear intensity, 48 h. Potency, µM (top dose mostly 46.1 µM), actives largely listed as activators. 350,000 tested, 2.9% active. AID 624296, 2012; also: nearly all actives have a fitted effect of over 50% in size
Chronic BCR inh = qHTS Assay to Find Inhibitors of Chronic Active B-Cell Receptor Signaling. ABC-DLBCL IkBa-CBG/CBR reporter, luminescence ratio, 4 h. 340,000 tested, 0.05% active. Potency, µM (top dose mostly 46.1 µM), most hits filed as inhibitors; active = well fitted inhibition curve with a large enough effect in the signal ratio, with a control signal flat, not every such curve was filed as active; inconclusive = small, poorly fitted or top-dose-only effect, or effect the other way, or a change in a side signal; the % refers to the signal ratio
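Concentration-response series (up to 46 uM) were applied to TMD8 dual-reporter cells for 4 h at 37C with doxycycline. Green/red ratio, after filter-overlap correction, defined %Activity; red signal alone was normalised to basal cells and zero luminescence.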
DT40 TDP1 CPT = qHTS for Inhibitors of human tyrosyl-DNA phosphodiesterase 1 (TDP1): qHTS in cells in presence of CPT. chicken DT40 Tdp1-/-;hTDP1 cells + 20 nM CPT, ATP luminescence, 48 h. Potency, µM (doses to about 46.2 µM), hits mostly inhibitors. 420,000 tested, 12% active; also: nearly all actives have a fitted effect of over 55% in size
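Chicken DT40 Tdp1-/- cells complemented with human TDP1, 400 cells/well, exposed to compounds plus 20 nM camptothecin for at least 48 h at 37 C; viability read as ATP content by CellTiter-Glo luminescence.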
A number is an active result; i = inactive; ? = inconclusive; nt = no result shown; [ ] = remark or other dose. Unless noted, calls follow the shape of the dose curve; as a rule, active = well fitted curve in the direction sought with a large enough effect; inconclusive = small, poorly fitted or top-dose-only effect, or another doubt; inactive = no such curve, though single readings can be large; an effect the other way counts as inactive or inconclusive.

SMILES	DT40 TDP1 no CPT	SW480 rerep	IL1B secr inh	MCF10A rerep	Chronic BCR inh	DT40 TDP1 CPT
CC(=O)NCCOc1nc(N(C)C)nc(N2CCOCC2)n1	i	i	i	i	i	i
Cc1ccc(NC(=O)c2ccncc2)cc1[N+](=O)[O-]	i	i	i	i	i	i
O=C(COC(=O)C1CC1)NCCc1ccc(Cl)cc1	i	3.7µM	i	i	i	i
Cc1cc(F)ccc1S(=O)(=O)Nc1nc2ccccc2nc1Cl	?	i	-51	i	?	?
Cc1cc(N=Nc2ccc(C)c(N=Nc3cc(C)c(N)cc3N)c2)c(N)cc1N	12µM	i	i	?	i	?
CCN1CCN(C(=O)c2cc(NC(=O)COC)cc3nc(-c4ccncc4)n(C)c23)CC1	i	nt	nt	nt	nt	i
COc1ccc(NCc2n[nH]c(=O)c3ccccc23)cc1	?	i	i	?	?	?
CCCCN(CC)C(=O)C1CCCN(c2ncnc3c2nc2n3CCCCC2)C1 (centres undefined)	20.6µM	nt	nt	nt	nt	?
O=c1cc(CN2CCN(Cc3ccccc3)CC2)c2ccc(O)c(O)c2o1	15µM	i	i	i	i	10µM
CCOC(=O)[C@]12CCC=C1N(Cc1cccc3ccccc13)C(=O)[C@H](CC(=O)NCC13CC4CC(CC(C4)C1)C3)C2	?	nt	i	nt	nt	20.6µM
C=CCn1c(=S)sc2c(=O)[nH]cnc21	i	i	i	i	i	i
CCCCC(Sc1nc2cc3c(cc2c(=O)n1CCCC(=O)NCc1ccc(OC)cc1)OCO3)C(=O)OCC (centres undefined)	4.6µM	nt	nt	nt	i	4.6µM
CCc1ccc(NC(=O)c2sc3ncnc(N(C)C4CCCCC4)c3c2C)cc1	20.6µM	nt	nt	nt	i	18.4µM
C/C(=N\NC(=S)NCCc1ccccc1)c1ccc(C)cc1	18µM	i	i	i	i	?
C[C@H](NC(=O)C(c1ccccc1)c1ccccc1)c1ccccc1	i	?	i	i	?	i
CN(C)CCSc1nc(-c2ccccc2)nc2c1CCC2	i	i	i	i	i	i
COc1ccccc1-c1cn[nH]c1-c1ccc(OCC(=O)NN)cc1O	i	i	i	i	i	i
C[C@H]1O[C@H](C2CCCC2)CC2=C1C(=O)OC(C)(C)O2	i	nt	i	nt	nt	i
COc1cc(C)c(CN2C[C@H](Sc3ccccn3)C[C@H]2C(=O)N(C)C)cc1C	?	nt	nt	nt	nt	i
CCc1nc2ccc(C(=O)NCCCn3ccnc3)cn2c1N(C)Cc1cc2ccccc2s1	16µM	nt	?	nt	nt	?
COc1ccc(-c2c3c(=O)n(C)c(=O)n(C)c3cn2C2CCCCC2)cc1	?	i	-54	i	?	?
O=C(CN1C(=O)c2cccnc2Oc2ccc(Cl)cc21)Nc1cccc(C(F)(F)F)c1	18.4µM	nt	nt	nt	nt	?
Cc1ccc(-n2ncc3c(SCc4ccccn4)ncnc32)c(C)c1	16.4µM	i	-69.2	?	i	?
Cc1cccc(NC(=O)CN2C(=O)C3CC=CCC3C2=O)c1C (centres undefined)	i	nt	i	nt	nt	i
Cc1cnc(-n2ncc(C(=O)NCCc3cccnc3)c2C)nc1-c1ccc(F)cc1	?	nt	nt	nt	nt	i[9.04 µM]
SMILES	DT40 TDP1 no CPT	SW480 rerep	IL1B secr inh	MCF10A rerep	Chronic BCR inh	DT40 TDP1 CPT
O=C1c2ccccc2N2C(=O)c3ccccc3C2N1Cc1ccccc1 (centres undefined)	?	i	i	i	?	?
C/C(=N\NC(=O)c1ccccc1O)c1cccs1	23µM	i	i	i	?	i
CC(C)(C)Cc1c(-c2ccc(Br)cc2)nc2ccc(Cl)cn12	?	nt	i	nt	nt	20.6µM
C[N+](C)(C)CCC(=O)c1cccc2ccccc12	0.92µM	nt	nt	nt	nt	0.58µM
Cc1ccc(OCc2nc(-c3ccc(C(=O)NCCc4ccc(S(N)(=O)=O)cc4)cc3)oc2C)cc1	23µM	nt	nt	nt	nt	15µM
Cc1ccc(C(=O)N2[C@@H]3CN(C)C(=O)[C@@]2(Cc2ccccc2)[C@H]2C(=O)N(Cc4ccccc4)C(=O)[C@@H]32)cc1	?	i	i	i	nt	0.0052µM
Cc1cc(-c2ccccc2)nc(N/N=C/c2cccnc2)n1	i	i	i	i	?	i
COc1cccc(CNC(=O)c2ccc(-c3nc(COc4ccccc4)c(C)o3)cc2)c1	9.2µM	nt	nt	nt	nt	15µM
Cc1[nH]c2ccc(C(=O)NC3CCCC3)cc2c1C	i	2.59µM	i	i	i	i
CN(C)CCCN(C(=O)c1ccc(S(=O)(=O)N2CCCCCC2)cc1)c1nc2c(F)cc(F)cc2s1	16µM	i	-86	i	i	?
COc1ccc(NC(=O)Cn2c(=O)cc(C)c3c(C)nn(C)c32)cc1	3.3µM	nt	nt	nt	i	?
CC(C)COc1ccccc1C1CC(=O)Nc2cc3c(cc21)OCO3 (centres undefined)	4.1µM	nt	nt	nt	nt	2.6µM
CCCOC(=O)C1=C(C)NC2=C(C(=O)CCC2)C1c1cccs1 (centres undefined)	i	i	i	i	i	i
COc1ccc(-c2csc(C(C)(O)c3ccc(F)c(F)c3)n2)cc1 (centres undefined)	?	nt	i	nt	nt	?
O=c1c2cccnc2n(Cc2ccccc2F)c(=O)n1Cc1ccccc1Cl	i	nt	nt	nt	nt	i
Cc1nc2ccc(-c3nc4ccccc4o3)cc2[nH]1	?	i	i	i	?	i
COc1cccc(NC(=O)CN(C)C(=O)c2cc3c(s2)CCC3)c1	i	i	i	i	i	i
CC(C)c1cnc2c(c1SCC(=O)NC(C)(C)C)c(=O)n(C)c(=O)n2C	i	nt	nt	nt	nt	i
Cc1cccc(C)c1NC(=O)Cn1c(=O)cc(C)c2c(C)nn(-c3cccc(Cl)c3C)c21	i	nt	nt	nt	nt	i
CCCn1c(SCC(=O)N2N=C3/C(=C/c4ccc(OC)cc4)CCCC3C2c2ccc(OC)cc2)n[nH]c1=O (centres undefined)	?	nt	i	?	i	?
O=C(COC(=O)c1ccccc1Nc1ccccc1)Nc1ccccc1	i	i	i	?	?	i
CC(C)(C)OC(=O)N(CCc1ccccc1)Cc1cccc(OCc2cccc(NC(=O)/C=C/c3ccccc3)c2)c1	?	?	i	i	nt	?
